In PubChem BioAssay (Tox21):
Records with an inconclusive call do not appear. Activity calls are given as the source filed them. Unless noted, the call rests on the fitted dose curve; in most records, active means well fitted curve in the direction sought with a large enough effect in the repeat runs; inconclusive means weak or mixed curves; inactive means no such curve, though single readings can be large; an effect the other way counts as inactive or inconclusive.

Tests used:
[1] = qHTS assay for small molecules that induce genotoxicity in human embryonic kidney cells expressing luciferase-tagged ATAD5 (AID 651632); further: nearly all actives have a fitted effect of over 15% in size
Procedure, shortened: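 HEK293T cells carrying a luciferase reporter tagged to ATAD5 were exposed to compound or DMSO vehicle for 16 hr at 37C, 5% CO2. Amplite was added, and after 30 min at room temperature luciferase activity was read as a marker of ATAD5 induction.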

[2] = qHTS assay for small molecule agonists of the p53 signaling pathway - cell viability (AID 651633; calls by dose curve; further: nearly all actives have a fitted effect of over 30% in size; further: potency means the concentration at half of the fitted maximal effect)
Procedure, shortened: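 p53RE-bla cells were treated with compound for 16 hours at 37 C. Cytotoxicity was then measured as CellTiter-Glo luminescence after 30 min at room temperature.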

[3] = qHTS assay for small molecules that induce genotoxicity in human embryonic kidney cells expressing luciferase-tagged ATAD5 - cell viability (AID 651634; calls by dose curve; further: nearly all actives have a fitted effect of over 25% in size; further: potency means the concentration at half of the fitted maximal effect)
Procedure, shortened: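 HEK293T cells expressing luciferase-tagged ATAD5 were exposed to compound or DMSO for 15.5 hr at 37C, 5% CO2. Viability was then read as live-cell protease activity by CellTiter-Fluor fluorescence after 30 min at 37C.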

[4] = qHTS assay for small molecule disruptors of the mitochondrial membrane potential - cell viability (AID 720634; calls by dose curve; further: nearly all actives have a fitted effect of over 20% in size; further: potency means the concentration at half of the fitted maximal effect)
Procedure, shortened: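 HepG2 cells seeded overnight at 37 C, then exposed to compound or DMSO for 1 hr at 37 C, 5% CO2. m-MPI dye added, then CellTiter-Glo for 30 min at room temperature; viability read as ATP luminescence.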

[5] = qHTS assay for small molecule disruptors of the mitochondrial membrane potential (AID 720635); further: potency means the concentration at half of the fitted maximal effect
Procedure, shortened: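 HepG2 cells exposed to compound 1 hr at 37C, then Mito-MPS dye 30 min. Ratio read of aggregate (540/590 nm) versus monomer (490/535 nm) fluorescence.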

[6] = qHTS assay to test for compound auto fluorescence at 590 nm (red) in HepG2 cells (AID 720674)
Procedure, shortened: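 Fluorescence at 590 nm emission following 540 nm excitation was recorded from HepG2 wells one hour after compound transfer, with DMSO-only wells as vehicle and Rose Bengal sodium equivalency as the scale.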

[7] = qHTS assay to test for compound auto fluorescence at 535 nm (green) in HepG2 cells (AID 720675); further: potency means the concentration at half of the fitted maximal effect
[8] = qHTS assay to test for compound auto fluorescence at 460 nm (blue) in HEK293 cells (AID 720678)
Procedure, shortened: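 Blue read-out at excitation 405 nm and emission 460 nm follows overnight compound exposure of HEK293 cells at 37C in 5% CO2. Activity is given as auto fluorescence equivalency to triamterene.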

[9] = qHTS assay to test for compound auto fluorescence at 590 nm (red) in HEK293 cells (AID 720679)
Procedure, shortened: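 Red channel, Ex/Em 540/590nm; signal expressed as equivalency to Rose Bengal sodium. HEK293, 2,000 cells/well, 10% dialyzed FBS; 23 nL compound pinned after 4-5 hr attachment; overnight 37C/5% CO2 before reading.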

[10] = qHTS assay to test for compound auto fluorescence at 535 nm (green) in HEK293 cells (AID 720680); further: potency means the concentration at half of the fitted maximal effect
[11] = qHTS assay to test for compound auto fluorescence at 460 nm (blue) in HEK293 cell free culture (AID 720681)
Procedure, shortened: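 Compounds were added to cell-free DMEM with 10% FBS and fluorescence read directly. The blue channel used 405 nm excitation and 460 nm emission, with triamterene as the reference fluorophore.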

[12] = qHTS assay to test for compound auto fluorescence at 535 nm (green) in HEK293 cell free culture (AID 720682); further: potency means the concentration at half of the fitted maximal effect
Procedure, shortened: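 Measurement is a direct plate read of green fluorescence (485 nm in, 535 nm out) after compound addition to serum-supplemented DMEM lacking cells, with fluorescein used to express intensities.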

[13] = qHTS assay to test for compound auto fluorescence at 590 nm (red) in HEK293 cell free culture (AID 720683)
Procedure, shortened: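 Cell-free wells of DMEM with 10% FBS received compound, and intrinsic fluorescence was read at excitation/emission 540/590 nm. Values expressed as equivalence to Rose Bengal sodium.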

[14] = qHTS assay to test for compound auto fluorescence at 590 nm (red) in HepG2 cell free culture (AID 720684)
Procedure, shortened: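 Compounds are added to culture medium (MEM, 10% FBS) lacking cells, then fluorescence is read at excitation 540 nm, emission 590 nm, with Rose Bengal sodium as the equivalency standard.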

[15] = qHTS assay to test for compound auto fluorescence at 460 nm (blue) in HepG2 cell free culture (AID 720685)
Procedure, shortened: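 Compound (23 nL) or DMSO pinned into cell-free MEM with 10% FBS; blue fluorescence read at 405/460 nm excitation/emission, expressed as auto-fluorescence equivalency to triamterene.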

[16] = qHTS assay to test for compound auto fluorescence at 535 nm (green) in HepG2 cell free culture (AID 720686); further: potency means the concentration at half of the fitted maximal effect
[17] = qHTS assay to test for compound auto fluorescence at 460 nm (blue) in HepG2 cells (AID 720687)
Procedure, shortened: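 HepG2 cells in MEM with 10% FBS, attached overnight at 37 C, were exposed to compound or DMSO for 1 hr at 37 C, 5% CO2. Blue fluorescence was read at 405/460 nm, with triamterene as reference fluorophore.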

[18] = target: Glucocorticoid receptor (Homo sapiens) (UniProt P04150); assay: qHTS assay to identify small molecule agonists of the glucocorticoid receptor (GR) signaling pathway (AID 720691; active means well fitted activation curve with a large enough effect in the signal ratio in the repeat runs, not every such curve was filed as active; the % refers to the signal ratio)
Chain of Glucocorticoid receptor (Homo sapiens) (P04150 whole entry, looked up): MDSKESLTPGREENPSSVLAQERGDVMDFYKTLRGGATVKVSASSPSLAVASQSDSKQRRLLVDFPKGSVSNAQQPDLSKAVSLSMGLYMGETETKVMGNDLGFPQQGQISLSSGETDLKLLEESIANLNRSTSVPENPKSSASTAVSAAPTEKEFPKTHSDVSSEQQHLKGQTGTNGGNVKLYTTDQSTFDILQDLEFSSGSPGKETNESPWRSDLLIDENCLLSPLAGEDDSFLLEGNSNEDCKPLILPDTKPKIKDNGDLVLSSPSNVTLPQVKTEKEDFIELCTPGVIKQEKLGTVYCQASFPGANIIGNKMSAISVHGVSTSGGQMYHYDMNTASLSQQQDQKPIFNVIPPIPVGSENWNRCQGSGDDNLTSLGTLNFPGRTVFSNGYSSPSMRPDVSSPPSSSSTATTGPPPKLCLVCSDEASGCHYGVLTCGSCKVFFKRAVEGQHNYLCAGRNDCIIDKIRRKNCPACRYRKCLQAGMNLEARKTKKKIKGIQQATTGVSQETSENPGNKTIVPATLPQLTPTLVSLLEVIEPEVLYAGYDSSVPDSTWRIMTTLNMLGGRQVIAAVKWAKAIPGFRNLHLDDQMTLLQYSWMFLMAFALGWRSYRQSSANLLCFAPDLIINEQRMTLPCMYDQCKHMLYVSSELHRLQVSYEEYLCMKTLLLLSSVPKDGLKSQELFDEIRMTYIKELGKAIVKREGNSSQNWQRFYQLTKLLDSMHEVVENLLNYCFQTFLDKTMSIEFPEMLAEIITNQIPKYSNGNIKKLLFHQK
Procedure, shortened: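 GR-bla HeLa cells (beta-lactamase reporter under glucocorticoid response element) were plated 4 h at 37 C/5% CO2, given compounds in DMSO, and incubated 18 h at 37 C. LiveBLAzer B/G FRET substrate was added for 2 h at room temperature, then fluorescence intensity read.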

[19] = target: Glucocorticoid receptor (Homo sapiens) (UniProt P04150); assay: qHTS assay to identify small molecule antagonists of the glucocorticoid receptor (GR) signaling pathway (AID 720692; active means well fitted inhibition curve with a large enough effect in the signal ratio in the repeat runs, not every such curve was filed as active; the % refers to the signal ratio; further: potency means the concentration at half of the fitted maximal effect)
Procedure, shortened: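 GR-bla HeLa cells (beta-lactamase reporter under glucocorticoid response element) were pre-plated 4 h at 37 C, treated with compounds plus 5 nM dexamethasone (final) for 18 h, then read by LiveBLAzer B/G FRET fluorescence after 2 h.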

[20] = qHTS assay for small molecule agonists of the p53 signaling pathway (AID 651631; calls by dose curve; further: nearly all actives have a fitted effect of over 15% in size)
Procedure, shortened: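 Quantitative high-throughput format: 4,000 p53RE-bla HCT-116 cells/well, 5 h pre-incubation, 16 h compound exposure at 37 °C, 2 h room-temperature substrate step, fluorescence intensity measured.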
On the % scale 0 is the no-effect control and ±100 the full control effect; tags describe the fitted curve by direction and shape or compound fluorescence and quenching.

CCCC1CCC(=O)CC1
inactive: Potency [1] | Potency [2] | Potency [3] | Potency [4] | Potency [5] | Potency [6] | Potency [7] | Potency [8] | Potency [9] | Potency [10] | Potency [11] | Potency [12] | Potency [13] | Potency [14] | Potency [15] | Potency [16] | Potency [17] | Potency [18] | Potency [19]

Cc1cccc(C(=O)O)c1O
inactive: Potency [1] | Potency [2] | Potency [3] | Potency [4] | Potency [5] | Potency [6] | Potency [8] | Potency [9] | Potency [10] | Potency [11] | Potency [12] | Potency [13] | Potency [14] | Potency [15] | Potency [16] | Potency [17] | Potency [18]

CC(C)(C)c1csc(-c2cc3cc(OCc4ccccc4CC(=O)O)ccc3o2)n1
inactive: Potency [1] | Potency [6] | Potency [7] | Potency [8] | Potency [9] | Potency [10] | Potency [11] | Potency [12] | Potency [13] | Potency [14] | Potency [15] | Potency [16] | Potency [17]
active: Potency [2] 15.4 µM | Potency [3] 24.3 µM | Potency [4] 61.1 µM | Potency [5] 4.86 µM

COc1ccc(NC(=O)CC(C)=O)cc1
inactive: Potency [20] | Potency [2] | Potency [3] | Potency [4] | Potency [6] | Potency [7] | Potency [8] | Potency [9] | Potency [10] | Potency [11] | Potency [12] | Potency [13] | Potency [16] | Potency [17]

O=C1C(c2[nH]c3ccc(S(=O)(=O)O)cc3c2O)=Nc2ccc(S(=O)(=O)O)cc21
inactive: Potency [20] | Potency [3] | Potency [4] | Potency [5] | Potency [6] | Potency [8] | Potency [9] | Potency [10] | Potency [11] | Potency [12] | Potency [13] | Potency [14] | Potency [16] | Potency [17]

O=C(O)c1cc(N=Nc2ccc([N+](=O)[O-])cc2)ccc1O
inactive: Potency [20] | Potency [2] | Potency [6] | Potency [7] | Potency [8] | Potency [9] | Potency [10] | Potency [11] | Potency [12] | Potency [13] | Potency [14] | Potency [15] | Potency [16] | Potency [17]
active: Potency [3] 53.5 µM | Potency [5] 53.5 µM | Potency [19] 27 µM

CN(C)C(=O)COC(=O)Cc1ccc(OC(=O)c2ccc(N=C(N)N)cc2)cc1
inactive: Potency [1] | Potency [2] | Potency [3] | Potency [4] | Potency [5] | Potency [6] | Potency [8] | Potency [9] | Potency [10] | Potency [11] | Potency [12] | Potency [13] | Potency [14] | Potency [15] | Potency [16] | Potency [17] | Potency [18] | Potency [19]

[Cu+]
inactive: Potency [1] | Potency [2] | Potency [3] | Potency [4] | Potency [6] | Potency [9] | Potency [10] | Potency [11] | Potency [12] | Potency [16] | Potency [17]

Cc1cc(-c2ccc(N=Nc3cc(S(=O)(=O)O)c4ccccc4c3N)c(C)c2)ccc1N=Nc1cc(S(=O)(=O)O)c2ccccc2c1N
active: Potency [5] 12.3 µM
inactive: Potency [1] | Potency [3] | Potency [4] | Potency [6] | Potency [7] | Potency [8] | Potency [9] | Potency [10] | Potency [11] | Potency [12] | Potency [13] | Potency [14] | Potency [15] | Potency [16] | Potency [17] | Potency [18]

CCO[C@@H]1O[C@H](C(COCc2ccccc2)OCc2ccccc2)[C@H](OCc2ccccc2)[C@H]1O (some centres undefined)
active: Potency [5] 11.4 µM
inactive: Potency [1] | Potency [2] | Potency [3] | fluorescence, relative to Rose Bengal [6] -0.664% [at 18.6 µM] | fluorescence, % of fluorescein control [7] -0.0707% [at 18.6 µM] | fluorescence, % of fluorescent control [9] 0.894% [at 18.6 µM] | fluorescence, % of fluorescein [10] -0.012% [at 18.6 µM] | fluorescence, % of fluorescent control [11] 0.118% [at 18.6 µM] | activity change [12] -0.0677% [at 18.6 µM, active compounds read high] | fluorescence, % of fluorescent control [13] -0.0196% [at 18.6 µM] | fluorescence, % of Rose Bengal [14] -0.0599% [at 18.6 µM] | fluorescence, % of fluorescent control [15] -0.0414% [at 18.6 µM] | fluorescence, % of fluorescein control [16] -0.102% [at 18.6 µM] | fluorescence, % of fluorescent control [17] -0.0213% [at 18.6 µM] | Potency [18]

c1ccc(C(O[C@@H]2CCCN(CCc3ccc4c(c3)OCO4)C2)c2ccccc2)cc1
inactive: Potency [1] | Potency [2] | Potency [3] | Potency [6] | Potency [7] | Potency [9] | Potency [10] | Potency [11] | Potency [12] | Potency [13] | Potency [14] | Potency [15] | Potency [16] | Potency [17] | Potency [18]

Cc1cc(C(C)(C)C)c(O)c(C)c1Cn1c(=O)n(Cc2c(C)cc(C(C)(C)C)c(O)c2C)c(=O)n(Cc2c(C)cc(C(C)(C)C)c(O)c2C)c1=O
active: Potency [5] 9.69 µM
inactive: Potency [1] | Potency [3] | Potency [4] | Potency [6] | Potency [7] | Potency [8] | Potency [9] | Potency [10] | Potency [11] | Potency [12] | Potency [13] | Potency [14] | Potency [15] | Potency [16] | Potency [17] | Potency [18]

CCCCCCCCCCCCOCCOCCOCCOCCOCCOCCOCCOCCOCCO
active: Potency [2] 26.6 µM | Potency [5] 19.7 µM
inactive: Potency [1] | Potency [6] | Potency [7] | Potency [8] | Potency [9] | Potency [10] | Potency [11] | Potency [12] | Potency [13] | Potency [14] | Potency [15] | Potency [16] | Potency [17]

C=C(C)C(=O)OCCCCCCCCCC
inactive: Potency [1] | Potency [2] | Potency [3] | Potency [4] | Potency [6] | Potency [7] | Potency [8] | Potency [9] | Potency [10] | Potency [11] | Potency [12] | Potency [14] | Potency [15] | Potency [16] | Potency [17] | Potency [18]

O=C1OC2(c3ccc(O)cc3Oc3cc(O)ccc32)c2ccc(N=C=S)cc21
inactive: Potency [1] | Potency [2] | Potency [3] | Potency [4] | Potency [6] | Potency [9] | Potency [11] | Potency [13] | Potency [14] | Potency [17] | Potency [18] | Potency [19]
active: Potency [7] 39.8 µM | Potency [10] 39.8 µM [fluorescent] | Potency [12] 39.8 µM [fluorescent] | Potency [16] 35.5 µM [fluorescent]

CC(=O)[C@H]1CC[C@H]2[C@@H]3CCC4=CC(=O)CC[C@]4(C)[C@H]3CC[C@]12C
inactive: Potency [1] | Potency [3] | Potency [4] | Potency [6] | Potency [7] | Potency [8] | Potency [9] | Potency [10] | Potency [11] | Potency [12] | Potency [14] | Potency [15] | Potency [16] | Potency [17]
active: Potency [5] 19.3 µM
